In PubChem BioAssay AID1963317 (National Center for Advancing Translational Sciences (NCATS), 2024) one finds Potency data, which are given here for 36 compounds.

Each structure is given as a SMILES string. Inconclusive results are not listed. Where a call stands in place of a potency, no number is given. Activity calls are given as the source filed them. Calls come from the whole dose curve.

Sequence of Tyrosine-protein kinase ABL1 (Homo sapiens) (P00519 whole entry, looked up): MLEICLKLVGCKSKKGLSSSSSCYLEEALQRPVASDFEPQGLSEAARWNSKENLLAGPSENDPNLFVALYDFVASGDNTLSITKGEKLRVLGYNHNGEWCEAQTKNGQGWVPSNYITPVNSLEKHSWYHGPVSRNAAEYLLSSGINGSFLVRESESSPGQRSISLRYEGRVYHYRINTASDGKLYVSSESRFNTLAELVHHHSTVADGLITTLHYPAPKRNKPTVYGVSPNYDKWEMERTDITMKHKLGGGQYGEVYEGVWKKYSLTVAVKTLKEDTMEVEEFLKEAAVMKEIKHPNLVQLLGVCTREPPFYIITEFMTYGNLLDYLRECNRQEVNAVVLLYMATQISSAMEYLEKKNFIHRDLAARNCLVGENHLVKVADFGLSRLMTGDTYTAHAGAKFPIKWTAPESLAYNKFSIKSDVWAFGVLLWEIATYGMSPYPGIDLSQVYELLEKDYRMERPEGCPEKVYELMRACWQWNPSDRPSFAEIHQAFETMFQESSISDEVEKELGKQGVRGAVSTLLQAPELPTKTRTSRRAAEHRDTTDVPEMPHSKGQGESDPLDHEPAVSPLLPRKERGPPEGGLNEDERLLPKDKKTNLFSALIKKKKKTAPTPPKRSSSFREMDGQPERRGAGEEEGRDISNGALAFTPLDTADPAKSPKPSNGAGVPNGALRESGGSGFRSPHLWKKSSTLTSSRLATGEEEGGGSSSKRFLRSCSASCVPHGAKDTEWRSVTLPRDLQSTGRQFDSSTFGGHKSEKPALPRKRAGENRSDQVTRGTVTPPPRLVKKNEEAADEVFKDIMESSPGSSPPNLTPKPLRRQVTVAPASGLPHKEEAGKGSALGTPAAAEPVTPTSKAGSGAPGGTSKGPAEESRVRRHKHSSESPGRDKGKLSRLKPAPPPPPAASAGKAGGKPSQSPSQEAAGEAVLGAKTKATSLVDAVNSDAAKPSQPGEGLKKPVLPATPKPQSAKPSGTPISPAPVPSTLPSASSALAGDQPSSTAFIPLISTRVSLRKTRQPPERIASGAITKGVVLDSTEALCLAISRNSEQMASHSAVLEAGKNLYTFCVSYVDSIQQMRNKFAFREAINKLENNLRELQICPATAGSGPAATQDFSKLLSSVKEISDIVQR

The target in this test is Tyrosine-protein kinase ABL1 (Homo sapiens) (UniProt P00519). Nature of the test: ABL1 kinase (ABL1-N-HiBiT) enzymatic inhibition screen - Functional assay. The following applies: luminescence; series mostly up to 57.5 µM. The source says: National Center for Advancing Translational Sciences (NCATS),
National Institute of Health (NIH), Maryland
Discovery and optimization of novel protein-binding ligands underlies many of the methods and applications of biology, drug discovery, clinical diagnostics, and environmental toxicology. Assays for detecting the interaction of, for example, a molecule with a macromolecular target also referred to here as the target of interest (TOI) is dependent on a compatible output technology. Depending on the nature and knowledge surrounding the TOI, whether a receptor, enzyme, regulatory subunit or scaffold, or a sequence-defined nucleic acid folded into a complex tertiary structure, assay strategies can vary widely.
Here we exploit ligand-biased changes in the structural dynamics of the target protein to control reporter alpha complementation allowing a non-competitive, non-functional, non-separation measure of ligand-target interaction.
Using a chemical library of >1,200 compounds enriched for scaffolds known to be associated with the inhibition of firefly luciferase (FLuc) activity (PubChem AIDs 2309) we first illustrate and compare the Structural Dynamics Response (SDR) assay vs. the standard functional FLuc enzyme assay (2). Secondly, we show the specificity and sensitivity of the SDR for the Abelson tyrosine kinase (ABL1) compared to the serine/threonine protein kinase A, using an enriched chemical library of 128 compounds selected, in part, for activity annotated with ABL1 kinase activity using the Pharos database (3).
(1) A. S. Dixon et al., NanoLuc Complementation Reporter Optimized for Accurate Measurement of Protein Interactions in Cells.
Chemistry & Biology, 19, 1060 - 1072 (2012).
(3) K. J. Kelleher et al., Pharos 2023: an integrated resource for the understudied human proteome. Nucleic Acids Res 51, D1405-D1416 (2023).
PROTOCOL TABLE (as described by Inglese J, Shamu CE and Guy RK. 2007)
SEQUENCE No. (e.g., 1, 2, 3, etc.); […] (e.g., C. elegans, Compounds, Incubation, Read, etc.); VALUE and DESCRIPTION.
1. Reagent. Dispense 4 uL ABL1-N-HiBiT enzyme per well at a final enzyme concentration of 10 nM in buffer with 87.5 uM ATP (functional assay) into columns 2-48 of four replicate Greiner 1536-well white, solid bottom high base, medium plates per assay. Dispense respective buffer without enzyme at 4 uL/well in column 1 of assay plates using BioRaptr 2.
2. Compounds. Library compounds added at 23 nL/well by pin transfer. DMSO neutral control and imatinib positive control added at 25 nL/well, transfer by Mosquito dispenser.
3. Incubation. Incubate enzyme and compounds at room temperature for 30 min, protected from light.
4. Reagent. (Functional assay) Transfer 25 nL of abltide peptide substrate to each well of four replicate kinase assay plates with Mosquito dispenser.
5. Incubation. (Functional assay) Kinase enzyme incubated with peptide substrate for 3 h at room temperature, protected from light.
6. Reagent. (Functional assay) Add 4 uL/well of Kinase-Glo Plus reagent (Promega) to kinase activity assay plates, in the presence of ATP.
7. Detector. (Functional assay) Luminescence measured using CCD-based camera (ViewLux) with settings as follows: Exposure, 1 sec; Gain, High; Speed, Slow; Binning, 2X.
Inglese J, Shamu CE and Guy RK, Reporting data from high throughput screening of small molecule libraries, Nature Chemical Biology, 2007, 3(8): 438-441. doi.org/10.1038/nchembio0807-438.
In general terms: With HiBiT, luminescence reflects the tagged protein that the partner subunit can reach.
Take `CC(C)(NS(=O)(=O)c1ccc2c(Cl)cnc(N=C(N)N)c2c1)C(=O)O`: the Potency entry is “inactive”.

For `COc1ccc(CNC(=O)Nc2ncc([N+](=O)[O-])s2)cc1`, the Potency entry is “inactive”.

With `Cc1cc(-c2cc(O)ccc2Cl)cc2nnc(Nc3ccc(OCCN4CCCC4)cc3)nc12`, the Potency is 0.0472 µM (active).

On to `CNS(=O)(=O)c1ccc2c(c1)/C(=C/c1[nH]c3c(c1CCCN1CCN(C)CC1)CCCC3)C(=O)N2`, for which the Potency was 9.15 µM (active).

Consider `C[C@@H]1CN(CC(=O)Nc2ccc3c(c2)Cc2cccc(-c4cc(=O)cc(N5CCOCC5)o4)c2S3)C[C@H](C)O1`, for which the Potency result is “inactive”.

As to `S=C(NCc1ccc2c(c1)OCO2)N1CCN(c2ncnc3c2oc2ccccc23)CC1`, the Potency result is “inactive”.

Turning to `COc1cc2nccc(Oc3ccc(NC(=O)Nc4ccc(F)cc4F)c(F)c3)c2cc1OC`, the Potency is 1.93 µM (active).

`CN1CCN(CCOc2cc(OC3CCOCC3)c3c(Nc4c(Cl)ccc5c4OCO5)ncnc3c2)CC1`: the Potency is 0.217 µM (active).

As to `CN1CCN(Cc2ccc(-c3cnc4[nH]cc(-c5ccc6[nH]ccc6c5)c4c3)cc2)CC1`, the Potency is 6.11 µM (active).

Turning to `CO[C@H]1/C=C/O[C@@]2(C)Oc3c(C)c(O)c4c(O)c(c(/C=N\N5CCN(C6CCCC6)CC5)c(O)c4c3C2=O)NC(=O)/C(C)=C\C=C\[C@H](C)[C@H](O)[C@@H](C)[C@@H](O)[C@@H](C)[C@H](OC(C)=O)[C@@H]1C`, the Potency result was “inactive”.

In the case of `Cn1ncc(NC(=O)c2nc(-c3c(F)cccc3F)sc2N)c1N1CC[C@@H](N)[C@H](F)CC1`, the Potency entry was “inactive”.

As to `Cc1[nH]c2ccccc2c1C1=C(NCCc2ccc(F)cc2)C(=O)N(C)C1=O`, the Potency entry was “inactive”.

`COc1cc2c(N3CCN(C(=O)Nc4ccc(OC(C)C)cc4)CC3)ncnc2cc1OCCCN1CCCCC1`: the Potency entry was “inactive”.

For `Cc1ccccc1-n1c([C@H](C)Nc2nc(N)nc3nc[nH]c23)nc2cccc(C)c2c1=O`, the Potency result was “inactive”.

In the case of `O=C1CCC(N2C(=O)c3ccccc3C2=O)C(=O)N1` (stereo unspecified), the Potency entry was “inactive”.

Take `FC(F)(F)c1ccc(/C=C/c2nc(COc3ccc(CCCCn4ccnn4)cc3)co2)cc1`: the Potency entry was “inactive”.

For the compound `Cc1ccc(NC(=O)N2CCN(c3nc(N)nc4sc(-c5cccnc5)nc34)CC2)cc1`, the Potency result is “inactive”.

Turning to `CCCS(=O)(=O)Nc1ccc(F)c(C(=O)c2c[nH]c3ncc(Cl)cc23)c1F`, the Potency result is “inactive”.

As to `Cc1cc(C)c(/C=C2\C(=O)Nc3ccccc32)[nH]1`, the Potency result was “inactive”.

On to `CCn1nc(C2CCN(C(=O)CCO)CC2)nc1-c1cnc(N)c(-c2nnc(C(C)(C)C)o2)n1`, for which the Potency entry is “inactive”.

`Cc1cccc(/C=N/Nc2cc(N3CCOCC3)nc(OCCc3ccccn3)n2)c1`: the Potency result was “inactive”.

On to `O=C(NCCO)c1cccc(-c2cc(Nc3ccc(OC(F)(F)F)cc3)ncn2)c1`, for which the Potency entry is “inactive”.

For the compound `CC[C@@](C)(Nc1ccnc(-c2c[nH]c3ncccc23)n1)C(=O)NCC(F)(F)F`, the Potency was 7.06 µM (active).

As to `Oc1ccc(-c2ccc(-c3cc(Nc4cccc(CNC5CC5)c4)n[nH]3)cc2)c(O)c1`, the Potency result was “inactive”.

`Cc1cc(O)c2c(c1)C(=O)c1cc(O)cc(O)c1C2=O`: the Potency entry was “inactive”.

Regarding `Cc1sc2c(c1C)C(c1ccc(Cl)cc1)=N[C@@H](CC(=O)Nc1ccc(OCCOCCOCCOCCNc3cccc4c3C(=O)N(C3CCC(=O)NC3=O)C4=O)cc1)c1nnc(C)n1-2` (stereo partly specified), the Potency result was “inactive”.

In the case of `C[C@@H](NC(=O)c1ncnc(N)c1Cl)c1ncc(C(=O)Nc2cc(C(F)(F)F)c(Cl)cn2)s1`, the Potency was 6.29 µM (active).

Regarding `Nc1nc(Nc2ccc(S(N)(=O)=O)cc2)n(C(=S)Nc2c(F)cccc2F)n1`, the Potency is 4.72 µM (active).

As to `CN1CCN(c2ccc(Nc3ncc4cc(C#N)c(=O)n(C5CCCC5)c4n3)cc2)CC1`, the Potency is 2.43 µM (active).

In the case of `COc1cc(N2CCC(N3CCN(C)CC3)CC2)ccc1Nc1ncc(Cl)c(Nc2ccccc2P(C)(C)=O)n1`, the Potency is 9.15 µM (active).

As for `Cc1cc(Nc2ncc3cc(-c4c(Cl)cccc4Cl)c(=O)n(C)c3n2)ccc1F`, the Potency was 0.0375 µM (active).

For `Cn1cc(-c2cc3c(N4CCN(c5ncc([C@@](C)(N)c6ccc(F)cc6)cn5)CC4)ncnn3c2)cn1`, the Potency is 12.9 µM (active).

Take `Cc1cccc(C)c1-n1c(=O)c2cnc(Nc3ccc(N4CCN(C)CC4)cc3)nc2n2c3ccccc3nc12`: the Potency was 4.08 µM (active).

On to `COc1ccccc1-c1c[nH]c2ncc(-c3cncc(C(=O)N(C)C)c3)cc12`, for which the Potency is 0.0217 µM (active).

As to `CC(C)(C)n1nc(-c2cccc3ccccc23)c2c(N)ncnc21`, the Potency result is “inactive”.

For the compound `c1ccc2c(-c3cnn4cc(-c5ccc(N6CCNCC6)cc5)cnc34)ccnc2c1`, the Potency is 0.127 µM (active).
